Compounds with a hit are over-represented: about 10% of the library has one in this group of screens.
G9a inh: qHTS Assay for Inhibitors of Histone Lysine Methyltransferase G9a. Potency, µM (series often up to 102 µM), usual class: inhibitors. G9a H3K9 monomethylation, AlphaScreen, 2 h. 8.8% of 350,000 active. Histone-lysine N-methyltransferase EHMT2 (Homo sapiens), Q96KQ7; further: nearly all actives have a fitted effect of over 75% in size
Target sequence (Q96KQ7 913-1193 limits assumed): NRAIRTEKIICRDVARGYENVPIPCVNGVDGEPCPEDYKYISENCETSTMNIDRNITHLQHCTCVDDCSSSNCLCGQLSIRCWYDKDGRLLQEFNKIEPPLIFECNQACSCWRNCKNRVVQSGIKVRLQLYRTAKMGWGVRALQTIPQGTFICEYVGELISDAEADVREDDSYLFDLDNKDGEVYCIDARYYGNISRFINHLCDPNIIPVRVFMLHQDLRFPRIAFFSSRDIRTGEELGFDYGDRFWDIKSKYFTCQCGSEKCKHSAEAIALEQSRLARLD
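Enzyme 20 nM + cpd, 15 min RT; add b-H3K9 pep 500 nM / SAM 20 uM; 2 h RT; anti-H3K9me1 Ab 0.5 ug/mL + SA donor / anti-rabbit acceptor beads 20 ug/mL each, 10 min; AlphaScreen read.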
CCT modulator: High-Throughput Screening for Modulators of Cytosolic Chaperonin Activity; 0.3% of 360,000 active; activity change, % (no concentration beside the values), hits read low; purified chaperonin ATPase assay, HTRF ADP detection, 30 min; in the data active means activity change below about -30%
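First, chaperonin was dispensed at 40 nM or 20 nM final depending on batch activity. Next, compounds were pinned at 76 uM and ATP added at 10 uM. After 30 min at 37 °C, ADP detection reagents ran 30 min at ambient temperature.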
Mm-Cpn inhibitor: Inhibitors of TCP-1 ring complex (TRiC) of Methanococcus maripaludis (MmCpn): qHTS; Potency, µM (titrated, usually from 76.9 µM), most hits filed as inhibitors; Chaperonin Mm-Cpn (Methanococcus maripaludis); purified Mm-Cpn ATPase, ADP Transcreener TR-FRET; AID 504842, 2011; 0.031% of 330,000 active; further: nearly all actives have a fitted effect of over 80% in size
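Measured: ADP formation by purified Mm-CPN. Conditions: 25 nM protein, 10 uM ATP, Tris pH 7.4 with Mg2+, K+ and DTT, 37°C for 30 min. Detection: Transcreener HTRF after 30 min at room temperature.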
Sfp inh: qHTS Assay for Inhibitors of Bacillus subtilis Sfp phosphopantetheinyl transferase (PPTase); 4'-phosphopantetheinyl transferase ffp (Bacillus subtilis), Q9F4F7; Biochemical Sfp PPTase activity, qHTS; Potency, µM, actives largely listed as inhibitors; 3.5% of 310,000 active;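 further: the enzyme is Sfp with the accession as filed and its product quenches rhodamine fluorescence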
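Fluorescence-quenching assay: 15 nM Sfp-PPTase preincubated 15 min at room temperature with compound, then 5 uM rhodamine-CoA and 12.5 uM BHQ-2-labelled YbbR peptide added. Fluorescence (ex 525/em 598 nm) read at start and after 30 min; difference gives rate.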
VDR inh: Inhibitors of the vitamin D receptor (VDR): qHTS | Vitamin D3 receptor (Homo sapiens), P11473 | VDR-SRC2-3 peptide fluorescence polarization, 2 h | Potency, µM, most hits filed as inhibitors | 0.93% of 400,000 active | AID 504847, 2011
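Fluorescence polarization assay of small-molecule disruption of VDR binding to coregulator peptide SRC2-3. Compounds and controls pin-transferred, then read after 2 h incubation at ambient room temperature.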
PLK1 PBD block: qHTS for Inhibitors of PLK1-PDB (polo-like kinase 1 - polo-box domain): Primary Screen; Potency, µM, hits mostly inhibitors; 2.8% of 360,000 active; Plk1 PBD binding of FITC phosphopeptide, fluorescence polarization; Serine/threonine-protein kinase PLK1 (Homo sapiens), P53350; AID 720504, 2013; further: series mostly up to about 57 µM; nearly all actives have a fitted effect of over 65% in size
Each line names hits and unclear results; the compound was inactive in the other large screens. Unless noted, the call rests on the fitted dose curve; in most records, active means well fitted curve in the direction sought with a large enough effect; inconclusive means small, poorly fitted or top-dose-only effect, or another doubt; inactive means no such curve, though single readings can be large; an effect the other way counts as inactive or inconclusive.

O=C(CSc1cn(CCNC(=O)c2cccc(C(F)(F)F)c2)c2ccccc12)Nc1ccc2c(c1)OCCO2	G9a inh inconclusive (no result: CCT modulator, Mm-Cpn inhibitor, Sfp inh, PLK1 PBD block)
CCc1ccc2[nH]c(=O)c(C(c3nnnn3Cc3ccco3)N3CCC(C)CC3)cc2c1 (stereo unspecified)	G9a inh 56µM
N#Cc1ccc(CS(=O)(=O)c2nnnn2-c2ccccc2)cc1	VDR inh 45µM (no result: G9a inh, CCT modulator, Mm-Cpn inhibitor, PLK1 PBD block)
C/C(NCCc1ccc(O)cc1)=C1/CCOC1=O	none (no result: G9a inh, Mm-Cpn inhibitor, Sfp inh, VDR inh)
O=C(C[n+]1cc(-c2ccc(F)cc2)n2c1CCC2)Nc1nc(-c2ccccc2)cs1	none
COc1ccc(Br)cc1/C=N/n1c(-c2ccccc2)n[nH]c1=S	G9a inh 3.5µM
COc1cccc(C(=O)NCCS(=O)(=O)N2CCCCC2)c1	G9a inh 11µM (no result: Sfp inh)
COc1cccc(-n2cn[nH]c2=S)c1	G9a inh 12.6µM
CN1C/C(=C/c2cccnc2)C(=O)/C(=C/c2cccnc2)C1	G9a inh inconclusive, VDR inh 44.7µM
Cc1cccc(CNc2ccnc(-c3ccc(N(C)C)cc3)n2)c1	Sfp inh 40µM, VDR inh inconclusive (no result: G9a inh, CCT modulator, Mm-Cpn inhibitor, PLK1 PBD block)
CSc1ncc(C(=O)Nc2ccccc2C(F)(F)F)c(-c2ccccc2)n1	none (no result: CCT modulator, Mm-Cpn inhibitor, Sfp inh, PLK1 PBD block)
Cc1cc(NS(=O)(=O)c2ccc(NC(=O)CSc3nc4sc(C(=O)O)c(C)c4c(=O)[nH]3)cc2)no1	G9a inh inconclusive, PLK1 PBD block 27µM
Cc1ccc(NC(=S)N(Cc2ccc(Cl)cc2)Cc2ccc(C(=O)O)cc2)cc1Cl	G9a inh 40µM
CCNC(=O)CC1SC(=Nc2ccccc2C)N(C)C1=O (stereo unspecified)	none
COc1cccc(NC(=O)C2C3C=CC(O3)C2C(=O)O)c1 (stereo unspecified)	none (no result: G9a inh)
COc1ccc(-n2ccn(CC(=O)Nc3ccc(C)cc3C)c(=O)c2=O)cc1	none (no result: CCT modulator, Mm-Cpn inhibitor, Sfp inh, PLK1 PBD block)
SC(COCc1ccccc1)CN1CCN(Cc2ccc3c(c2)OCO3)CC1 (stereo unspecified)	G9a inh 22µM, Sfp inh inconclusive
CC(=O)c1ccc(NC(=O)CN(C)S(=O)(=O)c2cccc3nsnc23)cc1	none (no result: CCT modulator, Mm-Cpn inhibitor, Sfp inh, PLK1 PBD block)
CCC(CO)Oc1cc(NCc2cccc(C)c2)c2ncn(C(C)C)c2c1 (stereo unspecified)	VDR inh 89µM (no result: G9a inh, Sfp inh)
CCc1nnc(NC(=O)C2CC(=O)N(CCc3ccc(F)cc3)C2)s1 (stereo unspecified)	G9a inh inconclusive, PLK1 PBD block inconclusive
O=C(Cn1c(=O)sc2ccccc21)Nc1ccc(O)cc1	Sfp inh 79µM
CS(=O)(=O)Nc1cccc(-c2nc(NCc3ccccc3)c3ccccc3n2)c1	VDR inh 50µM (no result: CCT modulator, Mm-Cpn inhibitor, PLK1 PBD block)
Nc1ncnc2c1nc(Sc1ccc(Cl)cc1)n2[C@H]1OC2COP(=O)(O)O[C@@H]2C1O (stereo partly specified)	G9a inh inconclusive (no result: CCT modulator, Mm-Cpn inhibitor, Sfp inh, PLK1 PBD block)
CCCCCCC(=O)N(O)C1CC(=O)N(c2ccc(C)cc2)C1=O (stereo unspecified)	G9a inh 1.26µM, Sfp inh 20µM, VDR inh 31.6µM, PLK1 PBD block 26.7µM
OC[C@H](S)CS	G9a inh 1µM, Sfp inh 2.2µM, VDR inh inconclusive (no result: CCT modulator, Mm-Cpn inhibitor, PLK1 PBD block)
CCN(C(=O)Cn1ncc2c(=O)oc3ccc(C)cc3c21)c1cc(OC)ccc1OC	G9a inh inconclusive (no result: CCT modulator, Mm-Cpn inhibitor, Sfp inh, PLK1 PBD block)
CCCc1nnc(SCc2ccc(OC)cc2)n1N	VDR inh 25µM, PLK1 PBD block 21µM
COC(=O)/C=C/C(=O)N1CCN(c2ccccc2C)CC1	none

Compound activity (PubChem)
